Out of some 1,100 compounds screened, fewer than 10 were called active.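 The calls were made as follows: active = mean activation above a set limit taken from the earlier primary screen (cut at about 11% in these data); inactive = the rest.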 A selection follows.
target: Transthyretin (Homo sapiens) (UniProt P02766); experiment: TTR transcription activators, retest, confirmation, cell-based, luminescence, SH-SY5Y, triplicate (AID 1117280); conditions: SHSY5Y TTR promoter Gaussia luciferase, at 16.7 µM, hits give high values, 100% = purified Lucia enzyme wells, no cells;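 also: 0% = DMSO-treated cells and 100% = recombinant Lucia luciferase without cells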

activation, inactive:
COc1cccc(-c2cnc(C(O)c3ccccc3OC)[nH]2)c1 (stereo unspecified) -0.09%
C[C@H](NC(=O)C1CCN(S(=O)(=O)c2ccccc2)CC1)C(=O)NCc1ccccc1 -0.18%
Cc1cccc(C)c1NC(=O)CN1C(=O)C(C)Oc2ccccc21 (stereo unspecified) -0.02%
Brc1ccc(/C=N/N2CCN(C3c4ccccc4-c4ccccc43)CC2)s1 -0.21%
COc1ccc(S(=O)(=O)NCC(=O)NCc2cc(=O)n(C)c(=O)n2C)cc1F -0.18%
O=C(CCC(=O)c1cccs1)NCc1ccccc1 -0.16%
O=C(CS(=O)(=O)c1ccccc1)Nc1ccc(S(=O)(=O)Nc2ccccn2)cc1 -0.26%
O=C(Nc1ccccc1C(=O)N1CCCCCC1)c1ccccc1Cl 0.38%
Cc1ccc(CN2CCCOCCS2(=O)=O)cc1 0.01%
CCCCc1cc(=O)oc2cc(C)cc(OCc3nn[nH]n3)c12 0.29%
O=S(=O)(NCCCN1CCOCC1)c1ccc(F)c(Cl)c1 1.67%
COc1ccc(-c2oc3ncn(Cc4ccco4)c(=N)c3c2-c2ccc(OC)cc2)cc1 -0.27%
O=C(NNC1=NCCC1)c1cccc(S(=O)(=O)N2CCCCC2)c1 0%
O=C(NC(=O)c1ccccc1N1CCCCC1)Nc1ccc(Br)cc1 0.23%
Nc1nc(SCC(=O)Nc2ccc(Cl)c([N+](=O)[O-])c2)n[nH]1 0.36%
O=C(Nc1cccc(O)c1)c1ccc(C(=O)c2ccccc2)o1 -1.44%
Cn1cc(CN2CCCC(CO)C2)c(-c2ccc(Oc3ccccc3)cc2)n1 (stereo unspecified) 2.56%
COc1cc(N2C(=O)CC3(CCCC3)CC2=O)cc(OC)c1OC 0.03%
CCOC(=O)c1cc(-c2ccc(Cl)s2)nc2c1c(C)nn2C 0.17%
C=C1C(C(C)C)N(C)C2=NC(c3ccccc3)CC(=O)N12 (stereo unspecified) 0.07%
CCCCN(C)CCNC(=O)C1CCCN(S(=O)(=O)c2cccc3nsnc23)C1 (stereo unspecified) 0.58%
CCCCCc1ccc(-c2cn(Cc3ccc4ccccc4c3)nn2)cc1 -0.98%
O=C(NCCCNC(=O)c1ccccc1Cl)c1cnccn1 -0.49%
Cc1c(NS(=O)(=O)c2ccc(NC3CCCC3)c([N+](=O)[O-])c2)c(=O)n(-c2ccccc2)n1C -1.51%
Cc1c(C#N)c(NC(=O)c2ccccc2)n(Cc2ccccc2)c1C 0.46%
CSCCC(NC(N)=O)C(=O)N(C)CC(=O)Nc1ccc(C)cc1 (stereo unspecified) -0.85%
COC(=O)c1cnn2c(C(F)(F)F)cc(-c3ccco3)nc12 -0.89%
C(=N\n1cnnc1)/c1cccnc1 0.91%
CCOc1ccc(N=C2NC(=O)S/C2=C\c2ccc(O)cc2)cc1 -2.11%
O=C(O)Cn1c(Cc2ccccc2)nc2ccccc21 -0.81%
Cc1cccc(N2C(=O)CC(SC(N)=Nc3ccccc3)C2=O)c1 (stereo unspecified) -0.45%
N#Cc1cccc(CN2CCC(=O)N(CCO)CC2)c1 0.71%
O=S(=O)(NCc1ccccc1Br)c1ccccc1Br -0.25%
O=C1c2cccc(OCC(=O)N3N=C(c4cccs4)CC3c3ccc(F)cc3)c2CCN1Cc1ccccc1 (stereo unspecified) -0.93%
CCOc1ccccc1NC(=O)COc1ccc(S(=O)(=O)N2CCCC2)cc1 1.24%
CCCCOCCCNC(=O)C[C@H]1C[C@@]2(C(=O)OC)C(=C[C@H](C(C)(C)C)O[C@@H]2C)N(CCc2ccc(OC)c(OC)c2)C1=O -0.4%
CC(C)NC(=O)c1ccc(Sc2ccccc2)c([N+](=O)[O-])c1 -0.62%
Cc1cc(C)c(C#N)c(N2CCC(C(N)=O)CC2)n1 -0.71%
COc1ccccc1N1CCN(Cc2cc(OC)c3c(c2)OCO3)CC1 1.03%
CCOc1ccc(NC(=O)COc2ccc(S(=O)(=O)N3CCCC3)cc2)cc1 -0.08%
Cc1nc(-c2ccc(Cl)cc2)sc1C(=O)NN 1.27%
COc1cc(C(C)=O)ccc1OC(C)C(=O)Nc1ccc(S(=O)(=O)N2CCCC2)cc1 (stereo unspecified) 0.49%
Cc1ccccc1/[N+]([O-])=C/c1ccncc1 0.64%
COc1ccc(C2c3ccc(O)cc3Oc3ncn(CCCO)c(=N)c32)cc1OC (stereo unspecified) -0.83%
O=C(O)C1OC(C(=O)O)C2C1C(F)(F)C2(F)F (stereo unspecified) 0.77%
C/C(CC(=O)Nc1ccc(N(C)C)cc1)=N\NC(=O)c1ccccc1F 0.83%
O=C(NNC(=O)c1cc(S(=O)(=O)N2CCCCC2)ccc1Cl)c1ccccc1O 0.18%
Cc1cc(C)c2nc3nc(C)cc(C)c3c(N)c2c1 9.48%
CC(C)(C)C1CCC(OC(=O)CCC(=O)Nc2ccccc2)CC1 (stereo unspecified) -1.07%
CCOC(=O)c1c(-c2ccccc2)oc2ccc(OCC(N)=O)cc12 -0.6%

activation, active:
N=c1ccn(CC(=O)NC(N)=O)c2ccccc12 11.7%
